# Laboratory results taken from the supplement of paper PMC10338343.
# ± gives the standard deviation.
# Tested on: MILI (PIWIL2) piRISC loaded with piRNA #1 (26 nt)
# Assay: pre-steady-state target cleavage rate (min^-1); guide: piRNA #1 5'p-UGAGGUAGUAGGUUGUAUAGUAUCCA; MIWI and MILI are mouse PIWI proteins and EfPiwi is from a freshwater sponge; tags in brackets are library labels; higher = faster piRNA-guided slicing of the target
# Conditions: auxiliary factor: 500 nM mouse GTSF1
# How it was run: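 Active affinity-purified piRISC (1 nM) loaded with one synthetic guide was mixed with a transcribed, DNA-blocked target RNA library (0.1 nM), with or without 500 nM GTSF1 partner protein, in HEPES–potassium acetate buffer at 33 °C for 0–8 or 0–960 min. Uncleaved targets were sequenced, normalised to depth and to weakly complementary targets, and pooled across three trials, with k3 capped at 0.0001 min^-1. The pre-steady-state cleavage rate was determined with a burst-and-steady-state fit.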
row,Sequence,pre-steady-state target cleavage rate
1,GGAGACCUUUCUAUACAAGCUACUACCUCA,0.159 ± 0.012
2,GGAGACCUUACUAUACUACCUACUACCACA,0.173 ± 0.014
3,GGAGACCUAUGAAUACAACCUACUACCCUCA,0.00533 ± 0.0019
4,GGAGACCUAUCAAUAGAACCUACUACCUCA,0.0159 ± 0.0039
5,GGAGUGGAUAGAUUACAACCUACUACCUCA,0.0915 ± 0.01
6,GGAGACCUAUGAAUACAACCUACCACCUCA,0.00506 ± 0.0036
7,GGAGACCUAUGAAUACAACCUAGCUACCUCA,0.00489 ± 0.0025
8,GGAGACCUAUGAUAUGUUCCUACUACCUGCA,< 0.0001
9,GGAGACCAUACUAAACAACCUACUACCACA,0.233 ± 0.026
10,GGAGACCUAUGAUUACAACCGUACUACCUCA,0.00334 ± 0.0031
11,GGAGACCUAACUUUACAACCUACUACCUGA,0.0891 ± 0.041
12,GGAGACCUAUGAUAUGUACCUACUACCCA,< 0.0001
13,GGAGACCAUACUAAACAACCUACAACCUCA,0.117 ± 0.016
14,GGAGACCUUACUAUAGUACCUACUACCUCA,0.119 ± 0.0098
15,GGAGACCUAUGUAUACAACCUACUACCCUCA,0.0911 ± 0.011
16,GGAGAGGAUUCUAAACAACCUACUACCUCA,0.149 ± 0.01
17,GGAGACCUAUCUAUAGAACCUACUACGUCA,0.0269 ± 0.0089
18,GGAGACCUAUCUAUACAACCUACUACCCUCA,0.132 ± 0.015
19,GGAGACCUAUGAAUACUACCUACAACCUCA,0.00497 ± 0.0016
20,GGAGACCAUACUAUUGUACCUACUACCUCA,0.0647 ± 0.009

row,Sequence,pre-steady-state target cleavage rate
1,GGAGACCUAUCAAUACAACCUACUACCUGA,0.0265 ± 0.0091
2,GGAGACCUAUGUUUACAACCUACUACCUCA,0.0117 ± 0.0031
3,GGAGACCUUACUUUACAACCUACUACGUCA,0.0613 ± 0.011
4,GGAGACCUUACUAUAAACCUACUACCUCA,0.00481 ± 0.0027
5,GGAGACCUAUGAAUACCACCUACUACCUCA,0.00372 ± 0.0036
6,GGAGACCUAUCUAUACAGCCUACUACCUCA,0.0315 ± 0.006
7,GGAGACCUAUGAAUACAACCUACCUACCUCA,0.0088 ± 0.0035
8,GGAGACCUAACUAUACUACCUACAACCUCA,0.0957 ± 0.018
9,GGAGACCUAUGAUAACAACCCACUACCUCA,0.00347 ± 0.0029
10,GGAGACCUAUGUAUACAUGCUACUACCUCA,0.0469 ± 0.007
11,GGAGACGAAACUAUACAACCUACUACCUCA,0.172 ± 0.022
12,GGAGACCUAUGAUAUGAACCUAGCUACCUCA,< 0.0001
13,GGAGACCUAUGAAUACAACAUACUACCUCA,0.00332 ± 0.0021
14,GGAGACCUAUCUUUACAAGCUACUACCUCA,0.122 ± 0.01
15,GGAGUGGAUACUUUAGAACCUACUACCUCA,0.116 ± 0.0096
16,GGAGACCUAACAAUACAACCUAGUACCUCA,0.00888 ± 0.0052
17,GGAGACCAUACUAUAGAACGUACUACCUCA,0.00933 ± 0.0017
18,GGAGACCUAUCUAUUCUACCUACUACCUCA,0.0569 ± 0.0086
19,GGAGACCUAACUAUACAACCUAGAACCUCA,0.00531 ± 0.005
20,GGAGACCUUACUAUACUACCUUCUACCUCA,0.0109 ± 0.0029
